This is part of a sample that, as a whole, favours compounds with a hit. Of some 83,000 tested, about 20% had one in any assay.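 Method: cells in 96-well plates; compound added at one concentration; 48 h incubation; percent growth measured; values under 10 scored active.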 Unmarked numbers belong to inactive results. The source made the active and inactive calls.

The subject of this assay is SF-539 CNS. Nature of the assay: NCI-60 one-dose screen, 48 h (100 = growth as untreated, 0 = no growth, -100 = all killed). The following applies: 10 µM unless noted.
For `C=CC1=C[C@@H]2[C@@H]3O[C@]4(CC[C@H](O4)[C@@H](C)C[C@@H](O)C3=O)C[C@H](O)C3=NCC[C@@]32CC1`, the growth is -43.6% (active).
With `Cc1cc(-c2nc3cc(F)ccc3[se]2)cc(F)c1N`, the growth was 94.7%.
As to `CN1CC(=O)N(O)C1(C)c1cccnc1` (configuration not stated), the growth was 98.3%.
Turning to `O=C(Nc1ccncc1F)c1cn(CC2CC2)c2ccccc12`, the growth was 110%.
The figure for `COc1cccc2c1c(C(=O)C(=O)Nc1cc(C)no1)cn2Cc1ccc(F)cc1` is 67.2%; for `CC(C)OC(=O)[C@H](C)NP(=O)(Oc1ccccc1)C1CCCN(O)C1=O` (some centres not stated) it is 87.7%; for `CC[C@@H]1[C@@H](C)O[C@@](O)([C@@H](C)[C@H](O)[C@H](C)[C@H]2OC(=O)/C=C/C=C/[C@H](C)[C@@H]([C@@H](C)[C@@H](O)[C@H](C)[C@@]3(O)C[C@@H](O[C@H]4C[C@@H](O)[C@H](O)C(C)O4)[C@H](CC)[C@@H](C)O3)OC(=O)/C=C/C=C/[C@@H]2C)C[C@H]1O[C@@H]1C[C@@H](O)[C@H](O)C(C)O1` (some centres not stated) it is -96.8% (active).
With `CCOc1ccc(/C=C/[N+](=O)[O-])cc1`, the growth was 39%.
Consider `O=C1C2C(C(=O)[N]1[Hg][c]1ccccc1)C1(Cl)C(Cl)=C(Cl)C2(Cl)C1(Cl)Cl` (configuration not stated), for which the growth was 10.3%.
In the case of `COC(=O)[C@@H](C)C[C@H](Cc1ccc2ccccc2c1)NC(=O)c1csc([C@@H](C[C@H](C(C)C)N(C)C(=O)[C@@H](NC(=O)[C@H]2CCCCN2C)C(C)C)OC(C)=O)n1`, the growth is 10.4%.
In the case of `Cc1cc(N(CCCl)CCCl)ccc1C=Nc1ccccc1-c1ccccc1` it was 61.7%.
As for `CCn1cnc2c(Nc3cccc(Cl)c3)nc(N[C@@H]3CCCC[C@@H]3N)nc21`, the growth was -5.76% (active).
Turning to `CC12CCC3C(CCC4=CC(=O)CCC43CF)C1CCC2=O` (configuration not stated), the growth was 106%.
The figure for `C=CC12CCN(CC1)C(C(O)c1ccnc3ccc(OC)cc13)C2` (configuration not stated) is 89.8%; for `COc1cc([C@@H]2c3cc4c(cc3[C@H](OC(C)=O)[C@H]3COC(=O)[C@H]23)OCO4)cc(OC)c1OC` it is -11% (active).
Regarding `CC(=O)[O][Hg][O]C(C)=O`, the growth is 108%.
On to `O=C(CCCCCCC(=O)Nc1ccc(N(CCCl)CCCl)cc1)NO`, for which the growth is 31.1%.
The figure for `CC[C@H](C)[C@H](NC(=O)[C@H]1CCCCN1C)C(=O)N(C)[C@H](C[C@@H](OC(C)=O)c1nc(C(=O)NC23CC(C(=O)OC)(C2)C3)cs1)C(C)C` is -22% (active).
The figure for `COc1ccc(/C(C)=C(\c2ccc(OCCN3CCOCC3)cc2)c2ccc(OC(=O)Cc3ccccc3)cc2)cc1` is 112%; for `NC(=O)C(Br)c1ccccc1` (configuration not stated) it is 109%; for `O=C([O][Hg][CH2]C1OCCOC1[CH2][Hg][O]C(=O)c1ccccc1)c1ccccc1` (configuration not stated) it is 79.8%.
In the case of `CN(C)CCCOc1ccc2c(c1)c(C(=O)C(=O)NCCO)cn2Cc1ccccc1` it was 103%; in that of `C1CCC([PH+](C2CCCCC2)C2CCCCC2[PH+](C2CCCCC2)C2CCCCC2)CC1.O=C(C1[CH-]CCCC1)C1CCCC[N-]1.[Au]` (configuration not stated), -87.9% (active).
Consider `C[Se]C(=O)c1ccccc1OC(C)=O`, for which the growth is 50.3%.
As for `CC(C)COC(C[N+](=O)[O-])C(Cl)(Cl)Cl` (configuration not stated), the growth was 106%.
In the case of `Oc1c(O)c(Cl)c(Cl)c(Cl)c1Cl` it was 20.9%; in that of `NC(N)=N/N=C\c1c[nH]c2ccc(Br)cc12`, 84%; in that of `Brc1ccc2c(c1)c(-c1nc(-c3c[nH]c4ncccc34)cs1)cn2CCN1CCCCC1`, 87.3%.
In the case of `COc1ccc2c(c1)c(C1(O)CC(CSC#N)OC1=O)cn2C(=O)c1ccc(Cl)cc1` (configuration not stated) it was 96.3%; in that of `COC(=O)[C@@H](C)C[C@H](Cc1ccccc1)NC(=O)c1nc([C@@H](C[C@H](C(C)C)N(C)C(=O)[C@@H](NC(=O)[C@H]2CCCCN2C)C(C)C)OC(C)=O)sc1C`, -16.5% (active); in that of `COc1ccc(-n2c(C)nc3cc(OC)c(OC)cc3c2=O)cc1OC`, 96.2%.
The figure for `CC[S][Hg][Cl]` is 105%; for `COc1ccc(C2=CC(c3ccc(OC)c(OC)c3)c3c(c4ccccc4oc3=O)O2)cc1OC` (configuration not stated) it is -17.8% (active); for `COc1ccc(/C=C\c2cc(OC)c(OC)c(OC)c2)cc1OCC(=O)Nc1nc2ccc(OC(F)(F)F)cc2s1` it is 14%.
In the case of `CCCCCCCCCCCCCCCCCC1OC[C@H](COC(=O)O[C@@H](C(=O)O[C@H]2C[C@@]3(O)[C@@H](OC(=O)c4ccccc4)[C@@H]4[C@]5(OC(C)=O)CO[C@@H]5C[C@H](O)[C@@]4(C)C(=O)[C@H](OC(C)=O)C(=C2C)C3(C)C)[C@@H](NC(=O)c2ccccc2)c2ccccc2)O1` (some centres not stated), the growth was 43.3%.
The figure for `O=C(Nc1ccc(O)cc1)C(Cl)(Cl)Cl` is 93.1%; for `CCOC(=O)[C@@H](C)C[C@H](Cc1ccccc1)NC(=O)c1nc([C@@H](C[C@H](C(C)C)N(C)C(=O)[C@@H](NC(=O)[C@H]2CCCCN2C)C(C)C)OC(C)=O)sc1CCOCc1ccccc1` it is -69.2% (active).

Values taken from PubChem BioAssay (NCI).
